Screens (PubChem BioAssay)
FLuc counter – firefly luciferase modulation, counter-screen for miR-21 project. hit rate 6.9% among 360,000. purified FLuc, Km substrates, luminescence inhibition. P08659. Potency, µM (series often up to 57.5 µM), without a hit: top-dose activity change, negative = inhibition, hits mostly inhibitors. AID 588342;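 note: plate controls were vehicle for no effect and reference inhibitor for full effect; nearly all actives have a fitted effect of over 55% in size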
Target sequence (P08659 whole entry, looked up): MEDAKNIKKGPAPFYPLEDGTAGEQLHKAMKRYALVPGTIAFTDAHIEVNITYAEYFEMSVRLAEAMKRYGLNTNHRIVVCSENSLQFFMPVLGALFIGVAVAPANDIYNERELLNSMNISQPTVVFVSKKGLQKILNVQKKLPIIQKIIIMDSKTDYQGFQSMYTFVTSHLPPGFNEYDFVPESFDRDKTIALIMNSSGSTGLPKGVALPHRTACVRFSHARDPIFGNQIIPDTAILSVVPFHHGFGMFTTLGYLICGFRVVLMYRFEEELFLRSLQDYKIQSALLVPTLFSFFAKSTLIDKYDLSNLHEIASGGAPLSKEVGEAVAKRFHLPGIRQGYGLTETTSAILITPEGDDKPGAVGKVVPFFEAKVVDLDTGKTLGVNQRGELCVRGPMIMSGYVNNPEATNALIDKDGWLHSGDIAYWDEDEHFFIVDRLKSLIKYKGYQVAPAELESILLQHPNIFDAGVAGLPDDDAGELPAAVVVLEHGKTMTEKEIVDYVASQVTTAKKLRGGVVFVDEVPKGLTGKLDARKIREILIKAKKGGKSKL
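Purified P. pyralis luciferase, 10 nM final, with Km-level 10 uM D-luciferin and 10 uM ATP in 50 mM Tris acetate pH 7.5, 10 mM Mg acetate, 0.01% Tween-20, 0.05% BSA; 6-point qHTS titration about 60 µM downward; luminescence read.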
ELG1 repair inh – ELG1-dependent DNA repair inhibition | HEK293T ELG1-luciferase reporter, luminescence, 16 h; DNA damage induced by 5-fluorouridine | Potency, µM (doses to about 46.1 µM), inactives show at the top dose activity change, negative = inhibition, actives largely listed as inhibitors | hit rate 2.3% among 330,000 | AID 504467; note: % is set by controls: 0 for no effect and ±100 for the full control effect; nearly all actives have a fitted effect of over 55% in size
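In this reporter screen, reduction of luminescence relative to DMSO vehicle indicated activity. Compounds and 5-fluorouridine were added together to 2,000 cells per well, incubated for 16 hr at 37 °C, then developed with ONE-Glo.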
ELG1 genotoxic – induces genotoxicity in HEK293T cells with luciferase-tagged ELG1; Potency, µM (top dose mostly 46 µM), without a hit: at the top dose activity change, positive = activation, usual class: activators; HEK293T ELG1-luciferase reporter, luminescence, 16 h; hit rate 1.3% among 330,000; note: % of control where 0% means no effect; nearly all actives have a fitted effect of over 60% in size
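Genotoxicity was scored as increased ELG1-luciferase reporter signal, measured by ONE-Glo luminescence (30 min, room temperature). Compound or vehicle exposure of the HEK293T reporter cells lasted 16 hr at 37°C.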
SMN2 splice enh – increases expression of the SMN2 splice variant; HEK293 SMN2-luciferase splicing reporter, luminescence, 30-36 h; Potency, µM (doses to about 46.1 µM), for the others: top-dose activity change, positive = activation, usual class: activators; hit rate 2.8% among 210,000; AID 1458; note: % of control where 0% means no effect; nearly all actives have a fitted effect of over 55% in size
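HEK293 cells carry an SMN2 […]–luciferase reporter in which exon 7 inclusion puts luciferase in frame. Cells were plated 10-12 h before compound addition, then incubated 30-36 h at 37C. ONE-Glo luminescence was read; sodium butyrate at 4.5 mM final served as control.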
Rab9 prom act – activators of Rab9 promoter; Potency, µM (doses to about 9.22 µM), without a hit: top-dose activation, negative = inhibition, actives largely listed as activators; hit rate 2.8% among 320,000; Huh7 Rab9 promoter-luciferase reporter, luminescence, 24 h; AID 485297; note: % of control where 0% means no effect; nearly all actives have a fitted effect of over 60% in size
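Quantitative HTS format; Huh7 Rab9-luciferase reporter cells (1500/well) receive compound 2 h post-plating, incubate 24 h at 37 °C, then get luciferase reagent for 10 min before luminescence reading.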
NPC1 promoter act – activates the NPC1 promoter; Huh7 NPC1 promoter luciferase reporter, 24 h; Potency, µM (highest dose often 9.22 µM), for the others: top-dose activation, hits mostly activators; hit rate 2.4% among 320,000; AID 485313; note: % of control where 0% means no effect; nearly all actives have a fitted effect of over 60% in size
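In 1536-well qHTS, Huh7 cells harboring an NPC1 promoter–luciferase construct received compound for 24 h; activation was quantified by luminescence following luciferase reagent addition.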
* marks the source's active call; other numbers are inactive results; [ ] = another dose, or the depositor's remark. This is a sample that favours compounds with a hit; in the whole collection about 9.2% have one here. Calls come from the whole dose curve; as a rule, active = well fitted curve in the direction sought with a large enough effect; inconclusive = small, poorly fitted or top-dose-only effect, or another doubt; inactive = no such curve, though single readings can be large; an effect the other way counts as inactive or inconclusive. Potency is the fitted concentration of half-maximal effect.

`CC12CC[C@H]3[C@@H](CCC4(O)C[C@H](O)CCC34/C=N/NC(=O)c3ccccc3F)C1(O)CCC2C1=CC(=O)OC1` (stereo partly specified) gave FLuc counter -16%, ELG1 repair inh inconclusive, ELG1 genotoxic -3%, Rab9 prom act -3% and NPC1 promoter act 3%.
For CSc1ccc(C(c2c(O)c3ccccc3oc2=O)c2c(C)n(C)n(-c3ccccc3)c2=O)cc1 (stereo unspecified) the results were FLuc counter inconclusive, ELG1 repair inh 9%, ELG1 genotoxic 0%, SMN2 splice enh -8%, Rab9 prom act -3% and NPC1 promoter act 2%.
Screening CCN1/C(=C\C=C\C2=[N+](CC)c3ccccc3C2(C)C)C(C)(C)c2ccccc21 returned FLuc counter inconclusive, ELG1 repair inh 2.3µM*, ELG1 genotoxic -17%, SMN2 splice enh -70%, Rab9 prom act -42% and NPC1 promoter act -34%.
`COc1cc(/C=C/[N+](=O)[O-])ccc1O` gave FLuc counter inconclusive, ELG1 repair inh 23µM*, ELG1 genotoxic -18%, SMN2 splice enh inconclusive, Rab9 prom act 1% and NPC1 promoter act -6%.
`O=C(CCn1c(=O)oc2ccccc21)N1CCN(C(c2ccccc2)c2ccccc2)CC1` gave FLuc counter -1%, ELG1 repair inh 13µM*, ELG1 genotoxic -13%, SMN2 splice enh -24%, Rab9 prom act 0% and NPC1 promoter act 0%.
For Cc1cc(C=C2C(=O)N(C)C(=S)N(C)C2=O)c(C)n1-c1ccncc1 the results were FLuc counter 27µM*, ELG1 repair inh 26%, ELG1 genotoxic 8%, Rab9 prom act -6% and NPC1 promoter act -3%.
For COc1ccc(NC(=O)O/N=C/c2ccccc2)cc1 the results were FLuc counter 9.5µM*, ELG1 repair inh inconclusive, ELG1 genotoxic inconclusive, Rab9 prom act inconclusive and NPC1 promoter act 3.5µM*.
`N#CC(C#N)=NNc1ccc([N+](=O)[O-])cc1` gave FLuc counter 17µM*, ELG1 repair inh -29%, ELG1 genotoxic -11%, Rab9 prom act -7% and NPC1 promoter act 0%.
Screening COc1ccc(N2C(=O)CC(N3CCC(n4c(=O)[nH]c5ccccc54)CC3)C2=O)cc1 (stereo unspecified) returned FLuc counter 0%, ELG1 repair inh 0%, ELG1 genotoxic 2%, SMN2 splice enh -5%, Rab9 prom act -5% and NPC1 promoter act 6%.
`O=C1NC(=S)N(Cc2ccco2)C(=O)/C1=C\c1cccs1` gave FLuc counter 17µM*, ELG1 repair inh 8%, ELG1 genotoxic 0%, SMN2 splice enh -18%, Rab9 prom act -8% and NPC1 promoter act -4%.
COc1cc2c(cc1OC)[C@@]13CCN4C=C5CCO[C@H]6CC(=O)N2[C@@H]1C6[C@H]5C[C@H]43 (stereo partly specified) was read as SMN2 splice enh -13%[9.22 µM].
Screening C=C[C@@H]1CN2CC[C@H]1CC2[C@H](O)c1ccnc2ccccc12 (stereo partly specified) returned SMN2 splice enh -7%[9.22 µM].
`Cc1cccc(OCCn2c(=O)oc3ccc(C)cc32)c1` gave FLuc counter 19µM*, ELG1 repair inh inconclusive, ELG1 genotoxic inconclusive, Rab9 prom act inconclusive and NPC1 promoter act 18%.
Screening Cc1ccc2cc3c(ccc4ccccc43)c3c2c1CC3 returned SMN2 splice enh 10%.
`O=C1/C(=C\c2ccc([N+](=O)[O-])cc2)N2CCC1CC2` gave FLuc counter 2%, ELG1 repair inh 19%, ELG1 genotoxic 0%, SMN2 splice enh -17%, Rab9 prom act 2% and NPC1 promoter act -3%.
Screening COc1ccc(CCNC(=O)c2ccc3c(c2)N=C(C)c2cc(C)ccc2S3)cc1OC returned FLuc counter -10% and SMN2 splice enh -31%.
Screening Cc1ccc(C(=O)Nc2nc3ccccc3[nH]2)cc1 returned FLuc counter 0.095µM*, ELG1 repair inh inconclusive, ELG1 genotoxic inconclusive, Rab9 prom act 0.63µM* and NPC1 promoter act 0.56µM*.
